Data reported in PubChem BioAssay (NCI).
Compounds without any hit were thinned out: in the full panel of roughly 79,000, 15% have a hit. Activity calls are given as the source filed them. Cut-off read from the data, not from the text of the source: active = growth inhibition above about 70%; inactive = the rest.

Columns and labels:
[1] = NCI Yeast Anticancer Drug Screen. Data for the rad50 strain (AID 155);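 note: 0% = growth of vehicle-only cultures of the same strain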; conditions: S. cerevisiae rad50 strain growth inhibition; at 50.0 µM; active compounds read high
Method in brief: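 Vehicle-treated cultures provide the reference for the growth inhibition reported for compound-exposed, repair-deficient yeast.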

[2] = NCI Yeast Anticancer Drug Screen. Data for the mec2-1 strain (AID 157); conditions: S. cerevisiae mec2-1 strain, at 50.0 µM, active compounds read high
Method in brief: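 Strain: mec2-1 (DNA repair/cell cycle alteration). Compound exposure, then growth measured; inhibition expressed relative to vehicle.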

[3] = NCI Yeast Anticancer Drug Screen. Data for the sgs1 mgt1 strain (AID 161);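 note: 0% = growth of cultures given vehicle only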; conditions: S. cerevisiae sgs1 mgt1 strain, at 50.0 µM, active compounds read high
Method in brief: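 Read-out: growth inhibition vs vehicle controls. Cells: mutant yeast strain deficient in DNA damage repair.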

[4] = NCI Yeast Anticancer Drug Screen. Data for the cln2 rad14 strain (AID 165);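 note: 0% = growth equal to vehicle treated cultures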; conditions: S. cerevisiae cln2 rad14 strain, at 50.0 µM, active compounds read high
Method in brief: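 Compounds are applied to the cln2 rad14 yeast strain, and growth is then compared with that of vehicle-treated cultures to give inhibition.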

[5] = NCI Yeast Anticancer Drug Screen. Data for the bub3 strain (AID 167); conditions: S. cerevisiae bub3 mutant strain, at 50.0 µM, active compounds read high
Method in brief: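 Mutant yeast screening strain plus compound; vehicle-treated cultures serve as the 0% inhibition reference.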

[6] = NCI Yeast Anticancer Drug Screen. Data for the mlh1 rad18 strain (AID 175); conditions: S. cerevisiae mlh1 rad18 strain growth inhibition; at 50.0 µM; active compounds read high
Method in brief: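 Read-out is yeast growth inhibition, calculated against vehicle-only controls. The compound was applied to a strain engineered with DNA damage repair alterations.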

Measured: growth inhibition

C[n+]1ccccc1/C=C/c1cccc([N+](=O)[O-])c1
inactive: [1] -17.6% | [2] -2.7% | [3] -1.3% | [4] -28.8% | [5] 7.8% | [6] 1.9%

CCCNC(=O)OCC#CCOC(=O)NCCC
inactive: [1] 2.5% | [2] -4.15% | [3] 15.4% | [4] -38.5% | [5] 12.5% | [6] -6.1%

O=C(O)C1CCC2CCCC21 (configuration not stated)
inactive: [1] -25.2% | [2] -7.3% | [3] 8.95% | [4] -10.9% | [5] -18% | [6] 15.5%

CN1NC(c2ccccc2)NN(C)C1=S
inactive: [1] -19.8% | [2] -25.6% | [3] -12% | [4] -16.6% | [5] -4.45% | [6] 3.05%

Cc1ccc(-c2cc(=O)c3cc(C)c(C)c(C(=O)O)c3o2)cc1N
inactive: [1] -8.6% | [2] -3.55% | [3] 11.9% | [4] 6.1% | [5] 14.2% | [6] -7.4%

Nc1ccc(C(=O)Nc2ccc(C(=O)Nc3ccc4c(O)cc(S(=O)(=O)O)cc4c3)cc2)cc1
inactive: [1] -6.3% | [2] -6.65% | [3] -4.6% | [4] -34.3% | [5] -4.7% | [6] 12.8%

CC(C)CC1=[N+]=C(NC#N)N=C(CCC(=O)Nc2ccccc2[N+](=O)[O-])C1
inactive: [1] -10.1% | [2] -5.5% | [3] -5.55% | [4] 20.9% | [5] 0.65% | [6] 1.7%

OCC1CCNCC1
inactive: [1] 22.1% | [2] 12.1% | [3] 0.1% | [4] -1.15% | [5] -3.2% | [6] 32.2%

C=C(C)[C@@H]1CC[C@]2(C)CC[C@]3(C)[C@H](CC[C@@H]4[C@@]5(C)CC[C@H](O)C(C)(C)[C@@H]5CC[C@]43C)[C@@H]12
inactive: [1] -2.75% | [2] -4.95% | [3] -11.3% | [4] -10.4% | [5] -6.05% | [6] -11.3%

Cc1cccc[n+]1C1CCc2ccccc2C1=O (configuration not stated)
inactive: [1] 1.5% | [2] 10.7% | [3] 17.4% | [4] -23.1% | [5] -21.3% | [6] 4%

Cn1c2c(c3ccccc31)CC1c3c(c4ccccc4n3C)CC21 (configuration not stated)
inactive: [1] -79% | [2] -51% | [3] -49% | [4] -26.2% | [5] -18.6% | [6] -45.4%

CC(=O)Nc1ccc(O)c(CN2CCN(c3ccccc3)CC2)c1
inactive: [1] 33.1% | [2] 16% | [3] 17.6% | [4] 47.2% | [5] 12.1% | [6] 20.3%

CN1CNc2nc(N)n(C)c(=O)c2C1
inactive: [1] 11.2% | [2] -4.7% | [3] 11.4% | [4] 11.8% | [5] -6.5% | [6] 8.2%

COCCc1c2ccccc2cc2ccccc12
inactive: [1] 24.9% | [2] 3.2% | [3] 10.4% | [4] 7.65% | [5] -22.1% | [6] 17.8%

CC1=C(C#N)C(C)(C)c2ccccc21
inactive: [1] 19.9% | [2] -10.9% | [3] 1.9% | [4] -25.9% | [5] 10% | [6] -13.2%

CCC1CN2N=Cc3ccccc3C2=N1 (configuration not stated)
inactive: [1] -13.7% | [2] 5.35% | [3] -5% | [4] -43.5% | [5] -22.7% | [6] -15.8%

C[N+]1(C)CC=C(N2CCOCC2)CC1
inactive: [1] -27.6% | [2] -25.1% | [3] -18.8% | [4] -30% | [5] -12.9% | [6] -14.4%

CN/N=C(/Cc1occc(=O)c1O)C(=O)Nc1ccc(C)c(C)c1
inactive: [1] 15.4% | [2] 7.05% | [3] -16.7% | [4] 3.15% | [5] 7.35% | [6] 18.1%

CC(=O)Oc1ccc2c(c1)c1c(OC(C)=O)c(N(C)C(C)=O)cc(OC(C)=O)c1n2C
inactive: [1] 22.4% | [2] -0.65% | [3] 3.85% | [4] 12.4% | [5] -3.7% | [6] 5.6%

CN(C)N1C(=O)c2ccccc2NC1c1ccccc1 (configuration not stated)
inactive: [1] -19.2% | [2] -1.35% | [3] 29.6% | [4] 2% | [5] 18.9% | [6] 5.15%

CCN(CC)CCNc1c(C)cccc1Cl
inactive: [1] -2.9% | [2] 3.5% | [3] -7.1% | [4] -26.2% | [5] 1% | [6] -1.5%

CC(C)CNC(=O)/C=C/c1ccc2c(c1)OCO2
inactive: [1] 13.5% | [2] -19.1% | [3] -1.4% | [4] 3.4% | [5] 6.45% | [6] -15.1%

O=C(NCCSC(=O)Nc1ccccc1)Nc1ccccc1
inactive: [1] 0% | [2] 14.8% | [3] 5.25% | [4] -10% | [5] 29.1% | [6] 8.55%

CCN(CCOC(=O)Nc1cccc(C(C)=O)c1)c1ccccc1
active: [1] 91.2% | [2] 96.5% | [3] 97.5% | [4] 76.2% | [5] 92.1% | [6] 88.2%

N#C/C(=C\NC(=S)Nc1ccc(S(=O)(=O)Nc2nccs2)cc1)C(=O)c1ccc2ccccc2c1
inactive: [1] 7.7% | [2] 1.8% | [3] 14.3% | [4] -9.75% | [5] -8% | [6] 16.4%

COc1ccc(C)cc1Sc1ccc(C)cc1[N+](=O)[O-]
inactive: [1] -6.2% | [2] -6.7% | [3] -3.2% | [4] -27.5% | [5] 10% | [6] -22.9%

S=C(NC1CCCCC1)N1CCC(CCCC2CCN(C(=S)NC3CCCCC3)CC2)CC1
inactive: [1] -42.8% | [2] -31.2% | [3] -44.5% | [4] -1.05% | [5] -41.8% | [6] -46.2%

Nc1ccc(S(=O)(=O)O)c(N)c1
inactive: [1] 10.2% | [2] 9.05% | [3] -3.5% | [4] -0.3% | [5] 13.1% | [6] 3.95%

CC1OC(C)(Cc2ccccc2)OC1C (configuration not stated)
inactive: [1] 3.95% | [2] -13.9% | [3] -9.2% | [4] -59% | [5] -7.1% | [6] -8.95%

Cc1[nH]c(=O)[nH]c(=O)c1-n1nnc2ccccc2c1=O
inactive: [1] 21.9% | [2] 12.8% | [3] 20.7% | [4] -7.05% | [5] 8.3% | [6] 6.8%

COc1cc2c3c(c1)-c1c(ccc(OC)c1Oc1nnnn1-c1ccccc1)CC3N(C)CC2 (configuration not stated)
active: [6] 80.5%
inactive: [1] 30.4% | [2] 26.2% | [3] 28.9% | [4] 52.4% | [5] 27.8%

CN1C(=O)c2cnc3ccccc3c2C1(O)c1ccccc1 (configuration not stated)
inactive: [1] -1.75% | [2] 1.35% | [3] 2.4% | [4] 5.25% | [5] 0% | [6] 3.9%

CCCC(C)C(=O)OCCOC (configuration not stated)
inactive: [1] 2.85% | [2] -5.3% | [3] -2.95% | [4] -19.1% | [5] 4.45% | [6] 0%

C=C1OC(c2ccccc2NC)=NC12CCCCC2
inactive: [1] -11.6% | [2] -51.5% | [3] -9.9% | [4] -2.65% | [5] -14.8% | [6] -11.2%

CS(=O)(=O)OC1C(OC(=O)c2ccccc2)COC(OCc2ccccc2)C1OS(C)(=O)=O (configuration not stated)
inactive: [1] -5.4% | [2] 13.2% | [3] -11.9% | [4] -13.3% | [5] 5.35% | [6] 5.7%

O=C(O)O.O=C(O)O.O=C(O)O.[Co]
inactive: [1] -9.35% | [2] 38.3% | [3] -2.75% | [4] -11.6% | [5] 8.65% | [6] -5.05%

O=S(=O)(c1ccccc1)N1CCCCN(S(=O)(=O)c2ccccc2)COC1
inactive: [1] 5.25% | [2] -7.45% | [3] -1.65% | [4] -9.85% | [5] -7.45% | [6] -5.35%

Cc1ccc(CCCCCOc2ccc(C3=NCCO3)cc2)s1
inactive: [1] -2% | [2] 22.2% | [3] 22.4% | [4] -21% | [5] -3% | [6] -4.9%

CCc1nc(Nc2cccc(Cl)c2)c2cnn(-c3ccccc3)c2n1
inactive: [1] -11.2% | [2] -8.35% | [3] -4.35% | [4] -48.4% | [5] 14.7% | [6] -6.85%

O=C1C=CC2(CCC23C=CC(=O)O3)O1 (configuration not stated)
inactive: [1] 13% | [2] 1.95% | [3] 11% | [4] 4.2% | [5] 12.2% | [6] 20.1%

O=C1/C(=C\c2ccccc2)C2C3CCC(C3)C2/C1=C\c1ccccc1 (configuration not stated)
inactive: [1] -3.55% | [2] 0.55% | [3] 4.6% | [4] -63.8% | [5] 11.1% | [6] -17.4%

Nc1ccccc1C(=O)CCc1c[nH]c2ccccc12
inactive: [1] 5.05% | [2] 9.05% | [3] 7.6% | [4] -42.4% | [5] -12.1% | [6] 12.3%
